# Literature values as cited in PubChem BioAssay AID977608.
# Out of some 4,300 compounds screened, about 4,300 (100%) were called active. Cut-off not given; nearly all actives show IC50 up to about 1400 µM. So high a share suggests a set chosen from earlier hits. This is one part of the list. *1 amine or outer side, *2 acyl side, *3 side chain or, on linkers, in order; H or OH if unused. Where a SMILES comes first, the peptide text is derived from it. Square brackets hold non-standard residues; d marks the D form. Residues, ends and D or L forms follow the SMILES beside them. Side-chain parts run from the residue outwards. Peptide text beside a SMILES is read from it. [ ]: non-standard residue; d: D form. The star is where a group is joined. N(2S-NH-3-Ph-propyl)Phe = O=C([C@H](Cc1ccccc1)N(C[C@H](Cc1ccccc1)N[*:3])[*:1])[*:2]; Orn(CH(NH2)2) = NC(N)NCCC[C@H](N)C(=O)O; X1 = CC(N)NCCC[C@H](N)C(=O)*; Nle = CCCC[C@H](N)C(=O)O
# Test: protein-ligand inhibition affinities from structures – PDB-derived complexes (AID 977608)
# [1] = literature IC50, protein: metallodependent class II fructose-1,6-bisphosphate aldolase (FBA-tb), PDB entry 4a22 unless noted
compound,measurement,setting,value
COCCN/C=C1/C(=O)N(C)c2ccc(C(F)(F)F)cc2N(c2ccccc2)C1=O,IC50,[1],"890 nM [literature IC50, protein: HIV-1 capsid protein (N-terminal domain), PDB entry 4inb] (active)"
C[N+](C)(C)CCCP(O)O,IC50,[1],"520 nM [literature IC50, protein: human gamma-butyrobetaine hydroxylase, PDB entry 4bgk] (active)"
O=C(O)c1ccc2cccc(O)c2n1,IC50,[1],"10000 nM [literature IC50, protein: M. tuberculosis's class IIa fructose 1,6-bisphosphate aldolase, MtFBA, PDB entry 4lv4] (active)"
c1csc(-c2cc(CNC34CC5CC(CC(C5)C3)C4)no2)c1,IC50,[1],"16000 nM [literature IC50, protein: Membrane ion channel M2, PDB entry 2ly0] (active)"
COCN1CCC(C(N)=O)CC1,IC50,[1],"300000 nM [literature IC50, protein: ACETYLCHOLINESTERASE, PDB entry 3zlv] (active)"
Cc1cc(S(=O)(=O)N(Cc2ccc([N+](=O)[O-])cc2)[C@H](C)C(=O)NO)ccc1F,IC50,[1],"14900 nM [literature IC50, PDB entry 4pkt] (active)"
Cc1cc(S(=O)(=O)N(Cc2ccc(CN)cc2)[C@H](C)C(=O)NO)ccc1F,IC50,[1],"5600 nM [literature IC50, PDB entry 4pkv] (active)"
Cc1cc(S(=O)(=O)N(Cc2ccccc2)[C@H](C)C(=O)NO)ccc1F,IC50,[1],"15200 nM [literature IC50, PDB entry 4pkr] (active)"
Cc1cc(S(=O)(=O)N(Cc2cccc(N)c2)[C@H](C)C(=O)NO)ccc1F,IC50,[1],"30000 nM [literature IC50, PDB entry 4pku] (active)"
Cc1cc(S(=O)(=O)N(Cc2cccnc2)[C@H](C)C(=O)NO)ccc1F,IC50,[1],"15200 nM [literature IC50, PDB entry 4pks] (active)"
FC(F)(F)c1nc2ccccc2[nH]1,IC50,[1],"138 µM [literature IC50, protein: 3-OXOACYL-[ACYL-CARRIER-PROTEIN] REDUCTASE FABG, PDB entry 4bnt] (active)"
CCOC(=O)CC[C@H](C[C@@H]1CCNC1=O)NC(=O)[C@@H](CC(=O)[C@@H](NC(=O)c1cc(C)on1)C(C)C)Cc1ccc(F)cc1,IC50,[1],"1670 nM [literature IC50, protein: 3C proteinase, PDB entry 4ght] (active)"
O=C(CO[P+](O)(O)O)N(O)CCCCO[P+](O)(O)O,IC50,[1],3.2 nM (active)
CCC(CC)O[C@@H]1CC(C(=O)O)C[C@H](N)[C@H]1NC(C)=O (stereo not given in full),IC50,[1],"0.5 nM [literature IC50, protein: Neuraminidase, PDB entry 4hzx] (active)"
CCC(CC)O[C@@H]1C[C@H](C(=O)O)C[C@H](N)[C@H]1NC(C)=O,IC50,"literature IC50, protein: Neuraminidase7, PDB entry 4qn7",0.84 nM (active)
same,IC50,"literature IC50, protein: Neuraminidase, PDB entry 4mww",215000 nM (active)
CCC(CC)O[C@@H]1C[C@@H](C(=O)O)C[C@H](N)[C@H]1NC(C)=O,IC50,[1],"0.79 nM [literature IC50, protein: Neuraminidase, PDB entry 4mwq] (active)"
CCC(CC)O[C@@H]1CC(C(=O)O)=C[C@H](N)[C@@H]1NC(C)=O,IC50,[1],"0.9 nM [literature IC50, protein: Influenza Neuraminidase H3N8, PDB entry 4m3m] (active)"
Nc1c2c(nc3cc(Cl)ccc13)C[C@H]1C=C(CCO)C[C@@H]2C1,IC50,[1],"1.1 nM [literature IC50, protein: ACETYLCHOLINESTERASE, PDB entry 4bdt] (active)"
Nc1c2c(nc3cc(Cl)ccc13)C[C@H]1C=C(CCCCn3cc(CO)nn3)C[C@@H]2C1,IC50,[1],"0.43 nM [literature IC50, protein: ACETYLCHOLINESTERASE, PDB entry 4a16] (active)"
O=C(O)Cc1cc(=O)oc2c(O)c(O)ccc12,IC50,[1],"4800 nM [literature IC50, protein: Reverse transcriptase/ribonuclease H RT RNase H, PDB entry 4qag] (active)"
CC[C@H](C)[C@H]1NC(=O)[C@@H](NC(=O)[C@H](C)[C@H](O)C(C)C)[C@@H](C)OC(=O)[C@@H]2COC(=O)CNC(=O)/C=C/[C@]3(CO3)[C@@H](C)Oc3ccc(cc3)[C@H](NC1=O)C(=O)N(C)[C@@H](Cc1ccccc1)C(=O)N[C@H]([C@@H](C)O)C(=O)N2,IC50,[1],"200 nM [literature IC50, protein: Escherichia coli RNA polymerase, PDB entry 4mex] (active)"
C[C@H](N)C(=O)N[C@@H](C)C(=O)N[C@@H](C)C(=O)O,IC50,[1],"340000 nM [literature IC50, protein: DI-OR TRIPEPTIDE\:H+ SYMPORTER, PDB entry 4d2d] (active)"
C[C@@]1(O)CCN2C(=O)CCc3cccc1c32,IC50,[1],"198000 nM [literature IC50, protein: DUAL SPECIFICITY MITOGEN-ACTIVATED PROTEIN KINASE KINASE 1, PDB entry 3zlw] (active)"
Oc1cc(Cl)ccc1Oc1ccc(Cl)cc1Cl,IC50,[1],"54.7 µM [literature IC50, protein: Enoyl-[acyl-carrier-protein] reductase hERG, PDB entry 4w9n] (active)"
Nc1nc2nc(C(=O)NCCNC(=O)O)cnc2c(=O)[nH]1,IC50,[1],"28000 nM [literature IC50, PDB entry 4mx5] (active)"
Nc1nc2nc(C(=O)NCCNC(=O)Nc3ccccc3)cnc2c(=O)[nH]1,IC50,[1],"209000 nM [literature IC50, PDB entry 4mx1] (active)"
NCCCCC[C@@H](C[SeH5])C(=O)O,IC50,[1],"2 nM [literature IC50, protein: Carboxypeptidase B, PDB entry 3wc5] (active)"
CCCC[C@H](NC(=O)[C@H](C)NC(=O)[C@H](CCC(=O)O)NC(=O)[C@H](Cc1ccccc1)NC[C@H](Cc1ccccc1)NC(=O)[C@@H](NC(=O)[C@@H](N)CCCNC(C)N)C(C)C)C(=O)O (stereo partly drawn) (H-[N(2S-NH-3-Ph-propyl)Phe]([Val-X1])EA[Nle]-OH),IC50,[1],"142 nM [literature IC50, protein: HIV-1 PROTEASE (Q7K, L10I, D25N, M36V, M46L, I54V, I62V, L63P, A71V, V82T, I84V, L90M mutation), PDB entry 4gye] (active)"
Nc1ncnc2c1ncn2[C@@H]1O[C@H](CO[P+](=O)O[C@@H]2[C@H](O)[C@@H](CO[P+](O)(O)O[C@@H]3[C@H](O)[C@@H](CO[P+](O)(O)O)O[C@H]3n3cnc4c(N)ncnc43)O[C@H]2n2cnc3c(N)ncnc32)[C@@H](O)[C@H]1O (stereo not given in full),IC50,[1],"13 nM [literature IC50, protein: interferon-induced endoribonuclease, ribonuclease L, PDB entry 1wdy] (active)"
Oc1c(Cl)cc(Cl)cc1-c1[nH]c(Br)c(Br)c1Br,IC50,[1],"2200 nM [literature IC50, protein: Non-Mevalonate Pathway Enzyme IspD from Arabidopsis thaliana, PDB entry 4nal] (active)"
Oc1c(Br)cccc1-c1[nH]c(Br)c(Br)c1Br,IC50,[1],"19000 nM [literature IC50, protein: Non-Mevalonate Pathway Enzyme IspD from Arabidopsis thaliana, PDB entry 4nan] (active)"
Oc1c(Br)cc(Br)cc1-c1[nH]c(Br)c(Br)c1Br,IC50,[1],"1400 nM [literature IC50, protein: Non-Mevalonate Pathway Enzyme IspD from Arabidopsis thaliana, PDB entry 4nak] (active)"
CC(C)C[C@H](NC(=O)[C@H](CO)NC(=O)[C@H](CO)NC(=O)[C@H](CCC(=O)O)NC(=O)[C@H](Cc1ccc(O)cc1)NC(=O)[C@H](Cc1ccc(O)cc1)NC(=O)[C@H](CCCNC(N)N)NC(=O)[C@@H](N)Cc1ccccc1)C(=O)N[C@@H](CCC(=O)O)C(=O)N1CCC[C@H]1C(=O)N[C@@H](Cc1c[nH]c2ccccc12)C(=O)N[C@@H](CC(=O)O)C(=O)N[C@@H](CC(=O)O)C(=O)O (HELM PEPTIDE1{F.[NC(N)NCCC[C@H](N[*:1])C(=O)[*:2]].Y.Y.E.S.S.L.E.P.W.D.D}$$$$V2.0),IC50,[1],"4.9 nM [literature IC50, PDB entry 1rgj] (active)"
CC(C)C[C@H](NC(=O)[C@H](CO)NC(=O)[C@H](CO)NC(=O)[C@H](CCC(=O)O)NC(=O)[C@H](Cc1ccc(O)cc1)NC(=O)[C@H](Cc1ccc(O)cc1)NC(=O)[C@H](CCCNC(N)N)NC(=O)[C@@H](N)Cc1c[nH]c2ccccc12)C(=O)N[C@@H](CCC(=O)O)C(=O)N1CCC[C@H]1C(=O)N[C@@H](Cc1ccc(O)cc1)C(=O)N1CCC[C@H]1C(=O)N[C@@H](CC(=O)O)C(=O)O (H-W[Orn(CH(NH2)2)]YYESSLEPYPD-OH),IC50,[1],"2 nM [literature IC50, PDB entry 1haa] (active)"
CC(C)C[C@H](NC(=O)[C@H](CO)NC(=O)[C@H](CO)NC(=O)[C@H](CCC(=O)O)NC(=O)[C@H](Cc1ccc(O)cc1)NC(=O)[C@H](Cc1ccc(O)cc1)NC(=O)[C@H](CCCNC(N)N)NC(=O)[C@@H](N)Cc1c[nH]cn1)C(=O)N[C@@H](CCC(=O)O)C(=O)N1CCC[C@H]1C(=O)N[C@@H](Cc1c[nH]c2ccccc12)C(=O)N[C@@H](Cc1ccc(O)cc1)C(=O)N1CCC[C@H]1C(=O)N[C@@H](CC(=O)O)C(=O)O (H-H[Orn(CH(NH2)2)]YYESSLEPWYPD-OH),IC50,[1],"120 nM [literature IC50, PDB entry 1jbd] (active)"
C[C@@H]1Oc2ccc(CN3CC=C(c4ccc(Cl)cc4)CC3)cc2NC1=O,IC50,[1],"3 nM [literature IC50, protein: Poly [ADP-ribose] polymerase 1, PDB entry 4l6s] (active)"
COC(=O)C[C@@H](C)c1n[nH]c2nc(N)[nH]c(=O)c2c1=O,IC50,[1],"376000 nM [literature IC50, protein: Dihydropteroate synthase, PDB entry 4d8a] (active)"
CCC(CC)Oc1cc(C(=O)O)cc(N)c1NC(C)=O,IC50,[1],"8.31 nM [literature IC50, protein: Neuraminidase, PDB entry 4hzz] (active)"
CCc1c(C)nc(-c2ccc(Cl)s2)nc1Nc1ccc(CC(=O)O)cc1,IC50,[1],"32 nM [literature IC50, protein: Catalytic Domain Of Human Phosphodiesterase 4B, PDB entry 4myq] (active)"
Cc1nc(-c2nc3ccc(Cl)cc3[nH]2)c(C)c(-c2ccccc2)c1[C@H](OC(C)(C)C)C(=O)O,IC50,[1],"5.03 nM [literature IC50, protein: Integrase HIV-1 IN CCD F185K/A128T, PDB entry 4o5b] (active)"
CO[C@H](C(=O)O)c1c(C)nc2ccc(Br)cc2c1-c1ccc(Cl)cc1,IC50,"literature IC50, protein: HIV-1 Integrase catalytic core domain (A128T, F185K mutation), PDB entry 4jlh",4000 nM (active)
same,IC50,"literature IC50, protein: HIV-1 Integrase, PDB entry 4dmn",2300 nM (active)
Cc1nc2ccccc2c(-c2cc(F)c3c(c2C)CCCO3)c1[C@H](OC(C)(C)C)C(=O)O,IC50,[1],"67 nM [literature IC50, protein: HIV-1 integrase (F185K mutation), PDB entry 4e1n] (active)"
Cc1ccc(-c2c([C@H](OC(C)(C)C)C(=O)O)c(C)nc3ccccc23)cc1C,IC50,[1],"55 nM [literature IC50, protein: HIV-1 Integrase (F185K mutation), PDB entry 4e1m] (active)"
